# Test results as given in the supplement of paper PMC9694430.
# Tests used:
# Assay in all cases: thermal shift delta Tm vs DMSO control; higher = stronger stabilization (binding)
# Conditions in all cases: 12.5 µM; protein concentration 2 µM
# [1] = tested on: LOC_OS01G57100-cb003
# Procedure, shortened: (§1)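 Compounds dissolved in DMSO were added to purified rice kinase domain constructs, which had been expressed in E. coli, for differential scanning fluorimetry. Each well held 19.5 μl of 2 μM kinase in 100 mM potassium phosphate pH 7.5, 150 mM NaCl, 10% glycerol and 5 × SYPRO Orange. Fluorescence was followed from 25°C to 95°C at a rate of 0.05°C/s. Shifts in Boltzmann-fitted melting temperature are triplicate means relative to DMSO-only protein.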
# [2] = tested on: LOC_OS01G60330-cb001
# Procedure, shortened: as §1
# [3] = tested on: LOC_OS01G60700-cb002
# Procedure, shortened: as §1
# [4] = tested on: LOC_OS01G63280-cb003
# Procedure, shortened: as §1
# [5] = tested on: LOC_OS01G67340-cb003
# Procedure, shortened: as §1
# [6] = tested on: LOC_OS01G70970-cb002
# Procedure, shortened: as §1
# [7] = tested on: LOC_OS02G07810-cb001
# Procedure, shortened: as §1
# [8] = tested on: LOC_OS02G08530-cb003
# Procedure, shortened: as §1
# [9] = tested on: LOC_OS02G14120-cb001
# Procedure, shortened: as §1
# [10] = tested on: LOC_OS02G17970-cb001
# Procedure, shortened: as §1
# [11] = tested on: LOC_OS02G45750-cb003
# Procedure, shortened: as §1
# [12] = tested on: LOC_OS02G54510-cb004
# Procedure, shortened: as §1
# [13] = tested on: LOC_OS03G04050-cb001
# Procedure, shortened: as §1
# [14] = tested on: LOC_OS03G12390-cb001
# Procedure, shortened: as §1
# [15] = tested on: LOC_OS03G27990-cb004
# Procedure, shortened: as §1
# [16] = tested on: LOC_OS03G50450-cb001
# Procedure, shortened: as §1
# [17] = tested on: LOC_OS03G50810-cb003
# Procedure, shortened: as §1
# [18] = tested on: LOC_OS04G35114-cb001
# Procedure, shortened: as §1
# [19] = tested on: T1, LOC_OS04G38480-cb003
# T1 sequence (whole entry): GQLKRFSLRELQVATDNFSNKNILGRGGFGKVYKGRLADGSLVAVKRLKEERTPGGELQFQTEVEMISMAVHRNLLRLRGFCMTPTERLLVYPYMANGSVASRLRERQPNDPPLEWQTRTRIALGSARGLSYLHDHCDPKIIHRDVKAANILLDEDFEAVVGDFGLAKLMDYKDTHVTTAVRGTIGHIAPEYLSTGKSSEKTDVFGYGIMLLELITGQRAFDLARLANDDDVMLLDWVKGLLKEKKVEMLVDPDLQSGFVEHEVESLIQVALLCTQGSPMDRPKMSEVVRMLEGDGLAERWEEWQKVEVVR
# Procedure, shortened: as §1
# [20] = tested on: T2, LOC_OS04G41100-cb001
# T2 sequence (whole entry): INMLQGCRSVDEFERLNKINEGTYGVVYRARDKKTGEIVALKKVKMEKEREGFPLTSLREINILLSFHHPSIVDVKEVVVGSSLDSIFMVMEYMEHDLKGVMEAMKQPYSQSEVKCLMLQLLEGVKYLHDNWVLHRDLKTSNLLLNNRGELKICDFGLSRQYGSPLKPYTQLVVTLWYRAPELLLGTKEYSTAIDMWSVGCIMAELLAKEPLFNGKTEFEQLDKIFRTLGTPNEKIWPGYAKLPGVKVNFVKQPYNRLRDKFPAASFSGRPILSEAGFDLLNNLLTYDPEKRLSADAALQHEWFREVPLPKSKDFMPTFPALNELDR
# Procedure, shortened: as §1
SMILES,thermal shift delta Tm [1] [°C],thermal shift delta Tm [2] [°C],thermal shift delta Tm [3] [°C],thermal shift delta Tm [4] [°C],thermal shift delta Tm [5] [°C],thermal shift delta Tm [6] [°C],thermal shift delta Tm [7] [°C],thermal shift delta Tm [8] [°C],thermal shift delta Tm [9] [°C],thermal shift delta Tm [10] [°C],thermal shift delta Tm [11] [°C],thermal shift delta Tm [12] [°C],thermal shift delta Tm [13] [°C],thermal shift delta Tm [14] [°C],thermal shift delta Tm [15] [°C],thermal shift delta Tm [16] [°C],thermal shift delta Tm [17] [°C],thermal shift delta Tm [18] [°C],thermal shift delta Tm [19] [°C],thermal shift delta Tm [20] [°C]
Oc1ccc(-c2nc(-c3ccc(F)cc3)c(-c3ccncc3)[nH]2)cc1,1.5,0.98,2.02,0.47,-0.26,0.63,1.96,1.58,0.99,1.05,0.9,1.58,0.9,0.88,0.55,0.44,0.55,2.01,1.53,1.35
Cn1c(=O)c(Oc2ccc(F)cc2F)cc2cnc(NC(CCO)CCO)nc21,1.18,0.87,1.45,0.27,0.29,0.4,0.02,1.22,1.36,1,0.76,0.53,0.43,-0.19,0.49,0.26,0.46,0.71,0.93,0.09
COc1cc2c(Nc3ccc(NC(=O)c4ccccc4)cc3)ncnc2cc1OCCCN1CCOCC1,0.97,1.05,0.6,1.19,0.4,1.66,1.37,0.66,0.79,0.45,2.66,0.37,0.55,0.43,0.34,0.3,1.85,2.46,0.65,0.59
COc1cc(CCc2cc(NC(=O)c3ccc(N4CC(C)NC(C)C4)cc3)n[nH]2)cc(OC)c1 (stereo not given),0.84,0.69,0.93,0.35,0.25,0.66,0.89,1.49,2.12,-0.05,7.06,0.23,0.27,1.22,1.11,0.29,4.8,5.76,0.62,1.99
O=C(c1cccc(Cl)c1F)N1CCN(Cc2cccc(Nc3nccs3)n2)CC1,1.37,0.61,1.32,0.37,0.2,0.46,1.01,2.51,9.07,-0.27,0.38,0.15,0.55,0.36,0.38,0.14,1.09,7,2.88,0.42
Cc1cc(Nc2cc(CN3CCOCC3)c3nc(C)c(Cc4ccc(Cl)cc4F)n3n2)n[nH]1,0.41,3.94,-0.8,0.12,1.73,1.25,0.19,0.8,8.86,-0.03,3.56,3.12,-0.22,1.36,0.01,0.47,4.81,2.03,2.46,3.22
CC[C@@H]1C(=O)N(C)c2cnc(Nc3ccc(C(=O)NC4CCN(C)CC4)cc3OC)nc2N1C1CCCC1,0.75,2.55,0.69,-0.22,-0.4,0.34,0.2,1.93,0.27,0.02,1.12,0.21,0.16,2.23,-0.16,-0.26,0.11,0.67,-0.31,0.39
O=C(NOCC(O)CO)c1cc(Br)c(F)c(F)c1Nc1ccc(I)cc1F (stereo not given),2.4,2.2,1.6,1.18,0.03,0.55,2.41,1.08,1.22,2.02,-0.49,-0.06,0.63,0.93,0.15,0.19,0.19,0.09,1.04,3.8
C=CC(=O)Nc1ccc2ncnc(Nc3ccc(OCc4cccc(F)c4)c(Cl)c3)c2c1,5.43,8.4,1.59,0,4.19,3.43,2.95,1.07,2.45,2.87,2.15,0.29,1.39,2.82,1.09,1.56,1.76,1.62,4.58,1.61
COc1cc2c(N3CCN(C(=O)Nc4ccc(OC(C)C)cc4)CC3)ncnc2cc1OCCCN1CCCCC1 [Tandutinib (MLN518)],0.97,0.04,0.63,0.12,0.5,-0.15,0.79,0.33,0.24,-0.44,1.37,0.74,0.9,0.38,0.28,0.42,0.95,1.58,1.79,0.92
C=CC(=O)Nc1cccc(Oc2nc(Nc3ccc(N4CCN(C)CC4)cc3)ncc2Cl)c1,-0.75,1.82,0.8,0.27,-0.1,3.9,0.94,2.58,8.31,0,3.96,0.5,0.53,3.42,2.49,1.35,4.77,3.8,1.67,1.1
C=CC(=O)N1CCC(Oc2cc3c(Nc4ccc(Cl)c(Cl)c4F)ncnc3cc2OC)CC1 [Poziotinib (HM781-36B)],0.31,-0.17,0.72,0.26,0.45,0.11,-0.05,1.45,1.12,0.35,2.04,1.05,0,3.61,0.49,1.57,0.16,4.23,1.12,0.18
